Screens: PubChem BioAssay, National Center for Advancing Translational Sciences (NCATS)
SARS PLP yeast: SARS-CoV PLP inhibition in yeast; Potency, µM (series often up to 32.9 µM), actives largely listed as activators; S. cerevisiae expressing SARS-CoV PLpro, growth rescue; 330,000 tested, 0.19% active; AID 485353; calls by dose curve; note: nearly all actives have a fitted effect of over 55% in size
Pf growth 48h: inhibits P. falciparum growth in the first generation, 48 h | P. falciparum luciferase growth in erythrocytes, 48 h | Potency, µM (series often up to 28.7 µM), usual class: inhibitors | 310,000 tested, 5.9% active | AID 504832
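A one-generation exposure of luciferase-tagged malaria parasites in RPMI 1640/Albumax erythrocyte culture, 37 C and 5% CO2. Inhibition is inferred from decreased luminescence after adding detection reagent.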
Pf growth 96h: P. falciparum growth inhibition at 96 hours; P. falciparum luciferase reporter growth, 96 h; Potency, µM (highest dose often 28.7 µM), most hits filed as inhibitors; 320,000 tested, 6.9% active; AID 504834
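Two-generation exposure (96 h) targets delayed-death phenotype. Reporter parasites carrying integrated firefly luciferase, in red cells at 2% hematocrit and 0.05% parasitemia final, kept at 37 C, 5% CO2; luminescence loss indicates inhibition.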
CHX counter: counter-screen for Shiga toxin inhibitors: cycloheximide protein synthesis inhibition | cell reporter, cycloheximide protein synthesis inhibition counterscreen | 300,000 tested, 12% active | max response, %; in the data active = max response mostly above about 13%, no sharp cut-off; inactive = mostly below about 14%; note: read at 38.3 µM for the half of the compounds with a filed dose
AMA1 RON2 block: disrupts binding of P. falciparum AMA1 to RON2; AlphaScreen AMA1-biotinylated RON2 peptide binding; Potency, µM (highest dose often 58.2 µM), hits mostly inhibitors; 360,000 tested, 0.2% active; AID 720542; note: nearly all actives have a fitted effect of over 45% in size
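AMA1 (3D7) with his tag at 25 nM final met compounds first, then biotinylated RON2 peptide at 25 nM; detection used donor plus acceptor beads, 10 µg/mL apiece, read by AlphaScreen after 30 min at room temperature.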
Shiga inhibitor: Shiga toxin inhibition | 290,000 tested, 9.2% active | inhibition, % at 38.7 µM | Vero cells, Shiga toxin protein synthesis inhibition reporter; in the data active = inhibition mostly above about 28%, no sharp cut-off; inactive = mostly below about 43%
Large screens that a line does not name were inactive. A selection: hits, their analogues and other compounds. The true share with any hit is near 19%. Unless noted, calls come from the whole dose curve; as a rule, active = well fitted curve in the direction sought with a large enough effect; inconclusive = small, poorly fitted or top-dose-only effect, or another doubt; inactive = no such curve, though single readings can be large; an effect the other way counts as inactive or inconclusive.

O=C(NCc1ccccn1)C1COc2ccccc2O1 (centres undefined)	none (no result: Pf growth 96h)
CC(=O)N1CCc2cc(S(=O)(=O)NC(C)c3ccccc3)ccc21 (centres undefined)	none
CCN1CCc2nc3ccccc3c(C(=O)Nc3ccc(NC(C)=O)cc3)c2C1	none
CSc1ccc(Cn2nnc(C(=O)NCc3ccccc3)c2N)cc1	none
CS(=O)(=O)N1CCC(Oc2cccc(C(=O)NCCCC3CCCC3)c2)CC1	none (no result: SARS PLP yeast, Pf growth 48h, Pf growth 96h, CHX counter, Shiga inhibitor)
Oc1ccccc1C1CC(c2cccs2)=NC(c2cccc(Br)c2)N1 (centres undefined)	Pf growth 48h inconclusive, Pf growth 96h 2.6µM, CHX counter 42, Shiga inhibitor 71
O=C1CCCCCN1Cc1nnc(SCc2nc3ccccc3s2)n1-c1ccccn1	CHX counter 74, Shiga inhibitor 92
COC(=O)c1sc(-c2ccc(Cl)cc2)cc1N	CHX counter 65.8, Shiga inhibitor 80.5
Cc1cc(=O)[nH]c(N/N=C/c2c(C)nn(-c3ccccc3)c2C)n1	Pf growth 48h 11.7µM
O=C(Cn1nnc2ccccc21)c1ccc(Cl)cc1	CHX counter 41, Shiga inhibitor 54
Cc1cc(C(=O)COc2cccc(-n3cnnn3)c2)c(C)n1-c1ccccc1	Pf growth 48h inconclusive, CHX counter 16
CC(C)c1ccc(S(=O)(=O)/N=C2\C=C(NS(=O)(=O)c3ccccc3)C(=O)c3ccccc32)cc1	AMA1 RON2 block inconclusive
Cc1cc(N2CCOCC2)nc2ccc(NC(=S)N3CCN(c4ccccc4)CC3)cc12	Pf growth 48h inconclusive, Pf growth 96h inconclusive
Cc1ccc(NC(=S)NCc2ccc3c(c2)OCO3)c(C)c1	none
COc1ccc(OC)c(CN(CCN2CCOCC2)C(=O)Nc2ccccc2)c1	Shiga inhibitor 43
CN(c1ccccc1)S(=O)(=O)c1nnc(NC(=O)c2ccco2)s1	Pf growth 96h 3.7µM
Cc1cc(NC(=O)CCC(=O)N(Cc2ccco2)C2(C(=O)NC3CCCC3)CCC(C)CC2)no1 (centres undefined)	Pf growth 48h 14.7µM, Pf growth 96h inconclusive
COc1ccc(C2/C(=C(\O)c3ccc4c(c3)OCCO4)C(=O)C(=O)N2CCCn2ccnc2)cc1 (centres undefined)	Pf growth 48h inconclusive, Pf growth 96h inconclusive
COC(=O)C(=O)Nc1nnc(COc2ccccc2)s1	none
COc1ccccc1C1=NN(C(=O)c2ccccc2)C(c2ccc(Br)cc2)C1 (centres undefined)	Pf growth 48h 3.7µM, CHX counter 17
CC(C)(C)c1ccc(C(=O)NCCC(=O)Nc2cc(Cl)ccc2N2CCOCC2)cc1	Pf growth 48h 13.1µM, Pf growth 96h inconclusive (no result: CHX counter, Shiga inhibitor)
CCN(c1ccccc1)S(=O)(=O)c1ccc(C(=O)Oc2ccc(C(C)=O)cc2)cc1	none
CC1(Oc2ccc(-n3ccnc3)cc2)CCN(Cc2cccn2-c2nccs2)C1 (centres undefined)	none (no result: SARS PLP yeast, Pf growth 48h, Pf growth 96h, CHX counter, Shiga inhibitor)
CNC(=O)c1ccc(-c2ccc(F)cc2)s1	none (no result: Pf growth 48h)
C=CCNC(=O)COc1cc(C)cc(C)c1C	none
CC(=O)c1cn(Cc2ccccc2)c(=O)n(Cc2ccc(F)cc2)c1=O	Pf growth 48h inconclusive, Pf growth 96h inconclusive
S=C(NCc1ccco1)Nc1ccc(Cl)cc1	SARS PLP yeast inconclusive, CHX counter 15.5
CCn1c(SC)nnc1-c1sc2cc(Cl)ccc2c1Cl	Pf growth 48h inconclusive, CHX counter 14, Shiga inhibitor 71 (no result: Pf growth 96h)
CCN=c1scc(C)n1/N=C/c1ccc(O)c(O)c1O	Pf growth 48h inconclusive, Pf growth 96h 7.4µM, CHX counter 25, AMA1 RON2 block inconclusive
O=C(CCC(=O)Nc1ccc(Br)cc1)N/N=C/c1ccccc1O	Pf growth 48h inconclusive, Pf growth 96h inconclusive, CHX counter 21
Cc1cc(N)n2ncc(-c3ccccc3)c2n1	CHX counter 58, Shiga inhibitor 72 (no result: Pf growth 48h)
Cc1c(N)cc2c(c1N)C(C)(C)CC2(C)C	none (no result: SARS PLP yeast, Pf growth 48h, Pf growth 96h, CHX counter, Shiga inhibitor)
COc1cc(-c2noc(C3CCCN(C(=O)c4ccccc4)C3)n2)cc(OC)c1OC (centres undefined)	Pf growth 96h inconclusive
O=C(COc1ccc([N+](=O)[O-])cc1Cl)N1CCOCC1	none
O=C(O)Cc1ccc(C(=O)c2cccs2)s1	Pf growth 96h 10µM
CCOC(=O)N1CCN(S(=O)(=O)c2c(C(=O)N3CCCCC3)c(C)n(C)c2C)CC1	none
CC(C)CCNC(=O)C(c1ccncc1)N(Cc1cccs1)C(=O)Cn1nnc(-c2ccc(F)cc2)n1 (centres undefined)	Pf growth 48h 15µM
COc1ccccc1C(=O)C1CCCN(C(=O)CCn2cnnn2)C1 (centres undefined)	none
COc1ccc(CN2CCC(Oc3cc(C(=O)NC4CC4)ccc3OC)CC2)c(O)c1	Pf growth 48h 2.3µM
